In the supplement of paper PMC10127200:
Where a name gives a salt, the structure may show the parent alone.

Assays:
Assay in all cases: Euclidean distance of Cell Painting phenotypic profile (signed KS, 77 features) to DMSO centroid (dimensionless distance); 5 or 10 uM (library dependent); higher = stronger phenotypic change vs DMSO (phenoactivity)
Conditions in all cases: 48 h
786-O = tested on: 786-O
In short: (§1)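 Phenoactivity is defined as the Euclidean distance from a compound profile to the median vehicle profile. Each profile comprised 77 Harmony features, scored as signed Kolmogorov-Smirnov statistics versus same-plate vehicle wells, then plate-position corrected, correlation-weighted and replicate-averaged at the top dose. Five cancer lines and one healthy fibroblast line were exposed to library compounds for 48 h at 10 or 5 uM (0.1% DMSO final).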

A549 = tested on: A549
In short: as §1

DU145 = tested on: DU145
In short: as §1

FB = tested on: FB
In short: as §1

HEPG2 = tested on: HEPG2
In short: as §1

OVCAR4 = tested on: OVCAR4
In short: as §1

Compound | Euclidean distance (786-O) | Euclidean distance (A549) | Euclidean distance (DU145) | Euclidean distance (FB) | Euclidean distance (HEPG2) | Euclidean distance (OVCAR4)
O=C(NC1CCN(CCCCC2(C(=O)NCC(F)(F)F)c3ccccc3-c3ccccc32)CC1)c1ccccc1-c1ccc(C(F)(F)F)cc1 [Lomitapide Mesylate] | 5.45 | 4.4 | 6.1 | 5.88 | 5.29 | 5.65
Cc1cccc(C)c1NC(=O)c1cc(S(N)(=O)=O)c(Cl)cc1O [Xipamide] | 1.51 | 0.665 | 0.648 | 1.08 | 0.576 | 1.08
C[C@H](Cn1cnc2c(N)ncnc21)OCP(=O)(O)O [Tenofovir] | 1.59 | 1.45 | 0.705 | 0.924 | 1.26 | 1.07
COc1ccc(-c2cnc3c(-c4cccc5ncccc45)cnn3c2)cc1 | 0.556 | 0.926 | 1.07 | 0.678 | 0.785 | 0.818
CCCCC(C)(O)C/C=C/[C@H]1[C@H](O)CC(=O)[C@@H]1CCCCCCC(=O)OC (mixture of isomers) [Misoprostol] | 1.2 | 0.849 | 1.06 | 1.07 | 0.553 | 1.08
O=C(NNc1ccccc1)c1ccncc1 | 2.02 | 1.17 | 0.814 | 1.28 | 1.46 | 1.39
C=CCNC1=C2C[C@@H](C)C[C@H](OC)[C@H](O)[C@@H](C)/C=C(\C)[C@H](OC(N)=O)[C@@H](OC)/C=C\C=C(/C)C(=O)NC(=CC1=O)C2=O | 2.85 | 2.95 | 4.51 | 3.47 | 3.86 | 2.72
CN(C)CCOC(c1ccccc1)c1ccccc1.Cn1c(=O)c2[nH]c(Cl)nc2n(C)c1=O [Dimenhydrinate] | 0.947 | 1 | 1.72 | 1.28 | 0.581 | 0.863
Cc1ccc(S(=O)(=O)/C=C/C#N)cc1 | 1.7 | 1.37 | 1.36 | 3.14 | 2.05 | 2.5
NCCCS(=O)(=O)O [Homotaurine] | 1.14 | 1.27 | 0.97 | 0.97 | 0.248 | 1.36
C=CC(=O)Nc1cccc(Oc2nc(Nc3ccc(N4CCN(C)CC4)cc3OC)ncc2Cl)c1 | 1.32 | 1.34 | 1.43 | 0.99 | 1.05 | 1.98
C[C@H]1C[C@@H]2[C@H]([C@@H](O)C[C@@]3(C)[C@H]2CC[C@]3(O)C(=O)CO)[C@@]2(C)C=CC(=O)C=C12 [Methylprednisolone] | 1.37 | 1.96 | 1.76 | 1.79 | 2.31 | 2.07
Nc1cc(F)ccc1NC(=O)c1ccc(CNC(=O)/C=C/c2cccnc2)cc1 [Tucidinostat (Chidamide)] | 3.36 | 2.59 | 2.35 | 3.31 | 3.09 | 2.66
CSCC1CN(/N=C/c2ccc([N+](=O)[O-])o2)C(=O)O1 (stereo not drawn) [Nifuratel] | 0.806 | 0.74 | 0.807 | 0.93 | 1.19 | 1.09
Nc1ccc(S(=O)(=O)c2ccc(N)cc2)cc1 [Dapson] | 1.45 | 2.62 | 2.45 | 1.64 | 0.497 | 1.8
COc1ccc(OC)c(C(O)CNC(=O)CN)c1 (stereo not drawn) [Midodrine] | 0.905 | 1.21 | 0.468 | 0.683 | 0.342 | 0.78
C/C(=C\C(=O)Nc1ccccc1C(=O)O)c1ccc2ccccc2c1 | 0.939 | 1.46 | 1.76 | 1.59 | 0.714 | 0.731
O=C(c1cn(Cc2cncn2Cc2ccc(Br)cc2)cc1-c1cccc2ccccc12)N1CCOCC1 | 2.26 | 2.37 | 1.56 | 2.75 | 1.15 | 1.92
Cn1nnc(-c2ccc(-c3ccc(N4C[C@H](CO)OC4=O)cc3F)cn2)n1 [Tedizolid] | 1.38 | 1.13 | 0.583 | 0.908 | 1 | 1.01
C[C@H]1COc2c(C3(N)CC3)c(F)cc3c(=O)c(C(=O)O)cn1c23 [Pazufloxacin mesylate] | 1 | 1.18 | 0.975 | 0.993 | 1.28 | 1.36
CN(C)CCN(Cc1ccc(Cl)cc1)c1ccccn1 [Chloropyramine hydrochloride] | 0.88 | 1.23 | 1.39 | 1.03 | 0.594 | 1.1
O=c1ncccn1[C@@H]1O[C@H](CO)[C@@H](O)[C@H]1O [Zebularine] | 1.2 | 1 | 0.895 | 0.816 | 0.887 | 0.492
CCN1CC(CCN2CCOCC2)C(c2ccccc2)(c2ccccc2)C1=O (stereo not drawn) [Doxapram HCl] | 0.672 | 0.512 | 0.481 | 0.699 | 0.498 | 0.962
Cc1ccc(C(=O)Nc2ccc(Oc3cc4cnn(C)c4cc3-c3cn[nH]c3)c(F)c2)c(=O)n1-c1ccc(F)cc1 | 1.83 | 1.59 | 1.22 | 3.01 | 2.28 | 1.67

Compound | Euclidean distance (786-O) | Euclidean distance (A549) | Euclidean distance (DU145) | Euclidean distance (FB) | Euclidean distance (HEPG2) | Euclidean distance (OVCAR4)
N[C@@H](CC(=O)N1CCn2c(nnc2C(F)(F)F)C1)Cc1cc(F)c(F)cc1F [Sitagliptin phosphate monohydrate] | 0.554 | 0.819 | 1.11 | 0.644 | 0.395 | 0.956
COc1c(C)c2c(c(O)c1C/C=C(\C)CCC(=O)O)C(=O)OC2 [Mycophenolic acid] | 2.65 | 3.38 | 1.88 | 3.04 | 2.74 | 3.28
CCN1CCC[C@H]1CNC(=O)c1cc(S(N)(=O)=O)ccc1OC [Levosulpiride] | 1.03 | 0.793 | 1.14 | 0.991 | 1.73 | 1.77
CC1(C)S[C@@H]2[C@H](NC(=O)[C@H](N)c3ccc(O)cc3)C(=O)N2[C@H]1C(=O)O [Amoxicillin trihydrate] | 0.875 | 1 | 0.666 | 0.987 | 0.529 | 1.31
Nc1ccc(/N=N/c2ccccc2)c(N)n1 [Phenazopyridine HCl] | 1.22 | 0.654 | 0.961 | 1.04 | 1.07 | 0.739
CCCc1cc(C)[nH]c(=O)c1CNC(=O)c1cc(-c2ccc(N3CCN(C(C)C)CC3)nc2)cc2c1cnn2C(C)C | 1.57 | 1.62 | 1.42 | 2.34 | 1.03 | 1.18
COc1ccc(CN2CCN(C(c3ccc(F)cc3)c3ccc(F)cc3)CC2)c(OC)c1OC [Lomerizine 2HCl] | 1.91 | 1.66 | 1.02 | 1.08 | 1.13 | 1.72
CCC1=C[C@@H]2CN(C1)Cc1c([nH]c3ccccc13)[C@@](C(=O)OC)(c1cc3c(cc1OC)N(C)[C@H]1[C@@](O)(C(=O)OC)[C@H](OC(C)=O)[C@]4(CC)C=CCN5CC[C@]31[C@@H]54)C2 [Vinorelbine Tartrate] | 3.19 | 3.7 | 4.27 | 3.46 | 2.97 | 3.03
CCOC(=O)C1=C(COCCN)NC(C)=C(C(=O)OC)[C@@H]1c1ccccc1Cl [Levamlodipine] | 0.971 | 0.702 | 0.684 | 1.12 | 0.978 | 0.931
CCOC(CN1CCN(CC(C)C(=O)c2ccccc2)CC1)c1ccccc1 (stereo not drawn) [Eprazinone 2HCl] | 1.87 | 1.02 | 1.2 | 1.38 | 1.56 | 1.28
CC1=C(/C=C/C(C)=C/C=C/C(C)=C/CO)C(C)(C)CCC1 [Vitamin A] | 0.784 | 1.06 | 0.821 | 1.61 | 0.745 | 1.33
Cc1nc(C#Cc2ccnc(Cl)c2)c(C)n1-c1ccc(OC(F)(F)F)cc1 | 0.836 | 0.736 | 0.706 | 0.731 | 0.904 | 1.2
CNS(=O)(=O)CCc1ccc2[nH]cc(C3CCN(C)CC3)c2c1 [Naratriptan] | 1.48 | 0.741 | 1.01 | 0.996 | 0.943 | 1.33
C[C@@]1(C(=O)Nc2ccc(F)nc2)CCCN1c1nc(Nc2cc(C3CC3)n[nH]2)c2cccn2n1 | 2.52 | 3.2 | 3.3 | 3.23 | 2.63 | 3.61
COc1cc(C(=O)OCCCCNC(=N)N)cc(OC)c1O [Leonurine] | 1.19 | 0.869 | 0.698 | 1.29 | 0.641 | 0.953
c1ccc2c(CCNc3ccc(Nc4ccncc4)cc3)c[nH]c2c1 | 2.61 | 2.76 | 1.77 | 2.87 | 2.65 | 3.75
Nc1ccc(S(=O)(=O)Nc2ccc(Cl)nn2)cc1 [Sulfachloropyridazine] | 1.32 | 1.01 | 0.856 | 0.835 | 0.669 | 1.25
Cc1cc(Cl)ccc1OCCCC(=O)NO [Droxinostat] | 1.32 | 1.68 | 0.991 | 1.3 | 1.07 | 0.782
CC(=O)Nc1ccc(CC(=O)O)cc1 [Actarit] | 1.12 | 0.862 | 0.902 | 1.09 | 0.464 | 0.872
CCCCOc1cc(C(=O)NCCN(CC)CC)c2ccccc2n1 [Cinchocaine] | 0.885 | 1.28 | 0.93 | 1.03 | 1.47 | 1.21
CC(=O)[C@]1(O)Cc2c(O)c3c(c(O)c2[C@@H](O[C@H]2C[C@H](N)[C@H](O)[C@H](C)O2)C1)C(=O)c1ccccc1C3=O [Idarubicin HCl] | 5.7 | 4.85 | 4.5 | 4.44 | 5.24 | 6.18
COc1cc(C)c(/C=C/C(C)=C/C=C/C(C)=C/C(=O)O)c(C)c1C [Acitretin] | 1.13 | 0.972 | 0.881 | 2.31 | 1.39 | 1.13
COc1cnc(NS(=O)(=O)c2ccc(N)cc2)nc1 [Sulfameter] | 1.33 | 1.11 | 0.768 | 1.28 | 1.49 | 1.5
CCOC(=O)[C@H](CCc1ccccc1)N[C@@H](C)C(=O)N1C(=O)N(C)C[C@H]1C(=O)O [Imidapril HCl] | 0.604 | 0.657 | 0.965 | 1.1 | 1.55 | 1.05
